Assay results taken from PubChem BioAssay AID463173 (ICCB-Longwood Screening Facility, Harvard Medical School, 2010).
About 4,300 (8.3%) of roughly 52,000 compounds were called active. Shown is part of a subset that was picked to be rich in actives. Values without a mark were called inactive. Cut-off read from the data, not from the text of the source: active = survival mostly below about 52% (no sharp cut-off); inactive = mostly above about 56%.

Test system: DeltatarO mutant
Assay: S. aureus survival, RN4220 and DeltatarO strains – OD600, teichoic acid synthesis inhibitors, primary screen (AID 463173)
Conditions: S. aureus RN4220 wild type/DeltatarO growth, OD600, 18 h, active compounds read low, screened at 18.75 µg/mL (by protocol)

| Compound | survival |
| --- | --- |
| CCOC(=O)c1c(C)n(CCNC(C)=O)c2cc(Br)c(OC)cc12 | 106% |
| CCCSCCCNC(=O)C1CCN(c2nc3ccccc3nc2C(F)(F)F)CC1 | 0% (active) |
| CCc1cc2c(cc3c(=O)n(CC(=O)NC4CCC(C)CC4)nc(CC)n32)s1 (centres undefined) | 115% |
| Cn1c(CCNC(=O)c2ccco2)nc2cc(NC(=O)COc3ccc(Cl)cc3)ccc21 | 58% |
| Cc1c(C(=O)N(C)C)sc2c1c(=O)n(-c1ccc(Cl)c(Cl)c1)c(=O)n2CC(=O)Nc1cccc(C(F)(F)F)c1 | 46% (active) |
| COc1ccc(-c2noc(CN(C(C)C)S(=O)(=O)c3ccc(Br)cc3)n2)cc1 | 44% (active) |
| O=C(OCc1ccccc1Cl)c1ccc(-c2nnn(Cc3ccccc3)n2)cc1 | 52% |
| O=C(Nc1c(C(=O)Nc2cccc(C(F)(F)F)c2)oc2ccccc12)c1cc(=O)c2ccccc2o1 | 78% |
| CCN1C(C(=O)c2ccccc2)=C(OC(=O)COc2ccc(OC)cc2)c2ccccc2S1(=O)=O | 60% |
| CCC(C)c1ccc(OCC(=O)Nc2cccc3ccc(C)nc23)cc1 (centres undefined) | -3% (active) |
| Cc1cc(Nc2cccc(F)c2)n2nc(-c3ccco3)nc2n1 | 89% |
| Cc1cccc(OCCCn2c(CCNC(=O)C3CCCCC3)nc3ccccc32)c1 | 37% |
| CCOC(=O)c1ccc(N2C(=O)c3n[nH]c(-c4cccs4)c3C2c2ccc(CC)cc2)cc1 (centres undefined) | 99% |
| COc1ccc(CCn2c(=O)c3cccnc3n(CC(=O)Nc3c(C)cccc3C)c2=O)cc1OC | 90% |
| CCOc1ccc2nc(N3CCCC(C(=O)NCc4ccc(C)cc4)C3)sc2c1 (centres undefined) | 71% |
| CCSc1nc2sc3c(c2c(=O)n1-c1ccc(C)cc1)CCCC3 | 0% (active) |
| CCCN1CCN(C(=O)Cn2ncc3c4ccccc4n(Cc4cccc(Cl)c4)c3c2=O)CC1 | 72% |
| Cc1c(NC(=O)c2ccc(Br)o2)cccc1-c1nc2ccccc2o1 | 60% |
| COc1ccc(-c2c(C)c3cc(OC(=O)N4CCOCC4)ccc3oc2=O)cc1OC | 47% (active) |
| COc1ccc2c(C)cc(SCC(=O)Nc3nsc(-c4ccc(C(C)(C)C)cc4)n3)nc2c1 | 56% |
| N#Cc1c(NC(=O)C(F)(F)F)oc(-c2ccccc2)c1-c1ccccc1 | 12% (active) |
| CCCOc1ccc(C2c3c(-c4ccccc4O)n[nH]c3C(=O)N2CCCOCC)cc1OCC (centres undefined) | 81% |
| O=C(CSc1cn(CC(=O)N2CCOCC2)c2ccccc12)Nc1ccccc1F | 88% |
| CCc1ccc(-c2cc(C)no2)cc1S(=O)(=O)Nc1ccc(C)cn1 | 55% |

| Compound | survival |
| --- | --- |
| COCCCn1c(SCC(=O)Nc2ccccc2OC)nc2c(sc3ccccc32)c1=O | 77% |
| CCOc1ccc(OCC)c(Nc2nc3ccc(C(=O)c4ccccc4)cc3n3cnnc23)c1 | 77% |
| COc1cc(/C=C/c2nc(C#N)c(NCCc3ccccc3)o2)cc(OC)c1OC | 49% |
| CCc1ccc(NS(=O)(=O)c2ccc3[nH]cc(C(=O)NCCc4ccccc4)c(=O)c3c2)cc1 | 87% |
| Cc1ccc(NC(=O)C2CCCN2S(=O)(=O)c2cccc3nsnc23)c(C)c1 (centres undefined) | 78% |
| O=C(COc1ccccc1F)Nc1nnc(S(=O)(=O)N2CCCCCC2)s1 | 51% (active) |
| O=C(Nc1cccnc1)c1cc(-c2cccc(Cl)c2)on1 | 115% |
| COC(=O)c1ccccc1NC(=O)CSc1nc2sc3c(c2c(=O)[nH]1)CCCC3 | 61% |
| CCOc1ccc(N2CC(NC(=O)c3ccc(S(=O)(=O)N4CCCCC4)cc3)CC2=O)cc1 (centres undefined) | 79% |
| Cc1ccc(Cl)cc1NC(=O)c1csnn1 | 78% |
| Cc1cccc(NC(=O)CSc2nc(-c3ccccc3Cl)nc3c2Cc2c(CO)cnc(C)c2O3)c1C | 117% |
| CC(NC(=O)C(=O)Nc1c2c(nn1-c1ccc(F)cc1)CSC2)c1ccccc1 (centres undefined) | -2% (active) |
| O=C(NCCCc1nc2ccccc2n1Cc1ccc(Cl)cc1)c1ccco1 | 105% |
| CCOc1ccc(CC(=O)Nc2c(C(=O)c3ccccc3)oc3ccc(Cl)cc23)cc1OCC | 48% |
| CC(C)S(=O)(=O)c1oc(-c2ccc(F)cc2)nc1S(=O)(=O)c1ccccc1 | 33% (active) |
| NC(=O)c1cc(S(=O)(=O)NCC2CCC(C(=O)Nc3cccc(Cl)c3)CC2)cs1 (centres undefined) | 76% |
| O=C(CSc1nnc(-c2ccccc2Cl)o1)N1CCCc2ccccc21 | 35% (active) |
| Cc1cc(S(=O)(=O)Nc2cc3c(cc2N2CCOCC2)n(C)c(=O)c(=O)n3C)ccc1F | 72% |
| Cc1ccc(Cl)cc1NC(=O)Nc1cccc(OCc2cc(=O)n3ccccc3n2)c1 | 72% |
| CN(C)CCNC(=O)c1ccc(-n2c(-c3ccccc3)cc3c2CCCCC3)cc1 | 53% |
| CCOC(=O)C1=C(C)NC(=O)NC1C1CC=CCC1 (centres undefined) | 111% |
| Cc1c(C(=O)NCCN(C)C)sc2nc3n(c(=O)c12)CCC3 | 87% |
| COc1ccccc1C(=O)N1CCC(c2c[nH]c3ccccc23)(c2c[nH]c3ccccc23)CC1 | 98% |
| Cc1ccc2c(c1)CC(C)N2S(=O)(=O)c1nnc(NC(=O)C(C)C)s1 (centres undefined) | 58% |

| Compound | survival |
| --- | --- |
| Cc1ccc(NC(=O)CCS(=O)(=O)c2cccc3nsnc23)c(C)c1 | 61% |
| CCOC(=O)c1cc2c(=O)n3ccccc3nc2n(CC2CCCO2)c1=NC(=O)c1cccc(C(F)(F)F)c1 (centres undefined) | 97% |
| CCC(C)NC(=O)CSc1nc2c(sc3ccccc32)c(=O)n1CCc1ccc(OC)c(OC)c1 (centres undefined) | 66% |
| O=C(OC(C(=O)NC1CCCC1)c1cccnc1)C1=Cc2ccccc2OC1 (centres undefined) | 96% |
| CCN(CC)S(=O)(=O)c1ccc2c(c1)N(CC(=O)N1CCN(c3cccc(C(F)(F)F)c3)CC1)C(=O)CO2 | 68% |
| COc1ccc(-c2onc(C)c2C)cc1S(=O)(=O)N1CCN(c2cc(C)ccc2C)CC1 | 81% |
| O=c1sc2ccccc2n1CCc1ccccc1 | 104% |
| O=S(=O)(/C=C/c1ccccc1)N1CCOCC1 | 67% |
| Cc1nc2ccccc2n1CCc1nc2c3ccccc3nc(SCC(=O)Nc3ccc(Br)cc3F)n2n1 | 98% |
| O=c1oc2c3c(ccc2c2ccccc12)OCN(Cc1ccccc1Cl)C3 | 68% |
| COc1cc(NC(=O)N2CCSc3ccccc32)cc(OC)c1OC | 52% (active) |
| Clc1cccc(-n2ncc3c(N4CCN(Cc5ccccc5)CC4)ncnc32)c1 | 25% (active) |
| Cc1ccccc1C(=O)Nc1nnc(S(=O)(=O)N(C)Cc2ccccc2)s1 | 75% |
| Cc1ccc(-n2c(=O)c3c(C)c(C(=O)N(C)C)sc3n(Cc3ccccc3C)c2=O)cc1C | 98% |
| O=C(NC1CC(=O)N(c2cccc(F)c2)C1)c1ccc(Br)o1 (centres undefined) | 101% |
| CCOC(=O)c1c(C)oc2nc(C)nc(N3CCN(c4ccccc4)CC3)c12 | 83% |
| CCOc1ccc(C2C(C(N)=O)=C(C)Nc3nc(-c4ccc(OC)cc4)nn32)cc1 (centres undefined) | 87% |
| CC(=O)c1ccc(NC(=O)c2cc(-c3ccc(Cl)c(Cl)c3)on2)cc1 | 47% (active) |
| Clc1ccc(Nc2c(-c3ccccc3Cl)nc3ccc(Cl)cn23)cc1 | 45% |
| CCC(=O)N1CCc2cc(S(=O)(=O)NC(Cc3ccccc3)C(=O)Nc3ccc(C)cc3)ccc21 (centres undefined) | 64% |
| c1cn(CCCNc2ncnc3sc4c(c23)CCCCC4)cn1 | 65% |
| CCCCSCCCNC(=O)c1cn(CC)c2ccc(S(=O)(=O)N(C)C3CCCCC3)cc2c1=O | 24% (active) |
| Cc1ccc(C(=O)N2CCc3cc(CNC(=O)c4ccnn4C)ccc32)cc1 | 91% |
| Cc1ccc(N)cc1N(C)C | 78% |

| Compound | survival |
| --- | --- |
| O=C(c1ccc(CS(=O)c2ccccc2Cl)o1)N1CCN(c2cccc(Cl)c2)CC1 (centres undefined) | 51% (active) |
| COc1cccc(NC(=O)C(=O)NCC(c2ccc3c(c2)OCO3)N2CCOCC2)c1 (centres undefined) | 49% |
| COc1ccc(CCNC(=O)CCCCn2c(=O)c3ccccc3n(Cc3ccccc3C)c2=O)cc1OC | 95% |
| Cc1c(C(=O)Nc2ccccc2F)sc2ncnc(N(C)C3CCCCC3)c12 | 37% (active) |
| O=C(CSc1nc(=O)n(CCN2CCOCC2)c2c1CCC2)Nc1ccc(F)cc1F | 124% |
| COC(=O)c1c(NC(=O)c2ccc(Cl)c(Cl)c2)sc2c1CCCC2 | 63% |
| COc1ccccc1N(CC(=O)NCCSCc1ccccc1)S(=O)(=O)c1ccc(C)cc1 | 41% (active) |
| CS(=O)(=O)n1nc(-c2ccco2)nc1NCc1ccccc1Cl | 61% |
| CN(C)c1ccc(CNc2nc(-c3ccco3)nn2C(=O)c2cccc([N+](=O)[O-])c2)cc1 | 66% |
| O=C(Cn1c(=O)nc(-c2ccccc2)c2cc(Cl)ccc21)Nc1ccc(F)c(Cl)c1 | 75% |
| CCOC(=O)c1cc2c(=O)n3ccccc3nc2n(Cc2ccco2)c1=NC(=O)c1cccc(C)c1 | 33% (active) |
| Cc1nc2sc(C(=O)N(C)c3ccccc3)c(NC(=O)c3ccccc3Cl)c2c(C)c1C | 57% |
| CCCCCCSc1nnc2c(n1)OC(C)Nc1ccc(Br)cc1-2 (centres undefined) | 75% |
| CC1=Nc2cc(C(=O)NCCc3ccc(Cl)cc3)ccc2Sc2ccc(C)cc21 | 56% |
| Cc1ccc(NC(=O)Cn2c(=O)n(CCc3ccccc3)c(=O)c3c4c(sc32)CCCC4)cc1C | 97% |
| CCn1c(=O)c2cc(C(=O)N(C)c3cc(Cl)c(OC)cc3OC)sc2c2ccccc21 | 80% |
| O=c1[nH]c(SCc2ccccc2)nc2c1CCCC2 | 57% |
| Cc1c(C(=O)Nc2ccc(F)cc2)oc2ccc(S(=O)(=O)N3CCCCCC3)cc12 | 99% |
| COc1ccc(S(=O)(=O)n2nc(-c3ccco3)nc2NCc2ccc(OC)c(OC)c2)cc1 | 55% |
| CCN(Cc1ccccc1)C(=O)CN1C(=O)COc2ccc(S(=O)(=O)NC3CCCC3)cc21 | 78% |
| O=C(CCC(=O)N1Cc2ccccc2Oc2ncccc21)Nc1ccc(Cl)cc1 | 37% (active) |
| C/C=C1\NC(=S)N(Cc2ccccc2)C1=O | 84% |
